From PubChem BioAssay (NCI)
This is part of a sample that, as a whole, favours compounds with a hit. Of some 83,000 tested, about 20% had one in any assay.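 In brief: 96-well plates, 48 h treatment, single concentration, percent growth endpoint.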 Values without a mark were called inactive. The source made the active and inactive calls. How the source made its calls: active means growth percent below 10; inactive means the rest.

System: MDA-MB-468 breast
Assay: NCI-60 one-dose screen, 48 h (100 = growth as untreated, 0 = no growth, -100 = all killed)
Details: 10 µM unless noted

SMILES	growth
COc1ccc(N=C2NN=C(c3c[nH]c4ccccc34)CS2)cc1OC	10.5%
COc1ccc(/C=C2\Oc3cc(OCCCN4CCCCC4)ccc3C2=O)cc1OC	76.4%
CCN1CCN(c2nc3ccccc3c3c(=O)c4ccccc4sc23)CC1	35.5%
Cc1cc(C)n(-c2nnc3n2N=C(c2ccc(-c4ccccc4)cc2)CS3)n1	-5.89% (active)
N#C/C(=C\N1C(=O)/C(=C/c2cccc([N+](=O)[O-])c2)SC1=S)c1nc2ccccc2s1	81.7%
Nc1ccc(S(=O)(=O)Nc2ccnn2-c2ccccc2)cc1	107%
CC(=O)Nc1ccc(/C=C/C(=O)c2ccccc2)cc1	52%
O=C(Nc1cccc(Cl)c1)OCC(COC(=O)Nc1cccc(Cl)c1)(COC(=O)Nc1cccc(Cl)c1)[N+](=O)[O-]	16.5%
CCCCOc1nc2c(C)cccc2cc1C1CNC(=O)c2ccccc2N1 (stereo unspecified)	51.6%
COc1ccc(/C=N/Nc2nc3ccccc3s2)cc1	84.8%
CC/C(=C(/c1ccc(Cl)cc1)c1ccc(OCCN2CCCCCC2)cc1)c1ccccc1	78.3%
NC(=O)C1CCCN(Cc2c[nH]c3ccccc23)C1 (stereo unspecified)	97.7%
O=C(O)C1(C(=O)O)CCC1.[NH2-].[NH2-].[Pt+2]	106%
CCCNc1ccc(C2=NCCCN2)cc1	87.9%
O=C1Nc2ccccc2/C1=N/c1nc(-c2ccc(Cl)cc2)cs1	59%
O=C(N/N=C/c1ccc(O)cc1O)c1cccc(Nc2ccnc(C(F)(F)F)c2)c1	43.1%
O=C(Nc1ccccc1)Nc1ccccc1CNc1nc(Nc2ccc(OCCN3CCCC3)cc2)ncc1Cl	17.7%
O=C(Oc1ccccc1Cl)c1ccc(Cl)cc1Cl	103%
COC(=O)c1[nH]nc(OC)c1C1(C(C#N)c2nc3ccccc3s2)CCCc2ccccc21 (stereo unspecified)	98.2%
CC(=O)Nc1ccc(S(=O)(=O)n2ccc(-c3ccc4c(c3)CCC(C)(C)O4)n2)cc1	24.9%
O=c1[nH]c2ccccc2cc1CSc1ccccc1Nc1nccc(-c2ccc(Cl)cc2)n1	99.3%

SMILES	growth
CCN(CC)CCOC(COc1cc(C)cc(C)c1)COc1cc(C)cc(C)c1	9.41% (active)
CC1(C)OC2COC3(C(=O)O)OC(C)(C)OC3C2O1 (stereo unspecified)	93.6%
c1ccc2c(-c3nc4ccccc4[nH]3)cccc2c1	-15.3% (active)
Oc1ccc(OCCOc2ccc(O)cc2)cc1	94.6%
N#CC1C=Cc2c(ccc3ccccc23)N1C(=O)c1ccccc1 (stereo unspecified)	-10.5% (active)
Nc1ccccc1SC1CC(=O)N(c2ccc(I)cc2)C1=O (stereo unspecified)	121%
COC(=O)[C@H](Cc1cn(C)cn1)NC(=O)[C@@H](NC(=O)Nc1cc(C(F)(F)F)cc(C(F)(F)F)c1)C(C)(C)C	-63.1% [100 µM] (active)
COc1cccc(C2CC(=O)Nc3c2c(C)nn3-c2nc3ccccc3[nH]2)c1OC (stereo unspecified)	71.5%
CC/C(=C(/c1ccc(Cl)cc1)c1ccc(OCCN2CCCCC2)cc1)c1ccc(Cl)cc1	51.9%
CC(CCC(=O)O)(NC(=O)c1ccc([N+](=O)[O-])cc1)C(=O)O (stereo unspecified)	112%
CC(C)OC(=O)c1ccc2[nH]c(O)c(C(=Nc3ccc(N(C)C(=O)CN4CCN(C)CC4)cc3)c3ccccc3)c2c1	-91% (active)
CC(C)c1ncc([N+](=O)[O-])n1C	104%
COCC(=O)NC/C=C/c1ccc2ncnc(Nc3ccc(Oc4ccc(C)nc4)c(C)c3)c2c1	28.4%
CCCCn1c2cc(OCc3cn(-c4ccc(Cl)cc4)nn3)ccc2c2ccnc(C)c21	22.3%
CSc1nc(NCCCNc2ccnc3cc(Cl)ccc23)cc(-c2ccccc2)n1	11.3%
O=C(CCl)NNc1nccc(Nc2ccc(S(=O)(=O)Nc3ccncc3)cc2)n1	31.5%
Oc1ccc(Cl)cc1Sc1cc(Cl)ccc1O	22%
O=C1c2c(c3c4cc(Br)ccc4[nH]c3c3ccc4ccccc4c23)C(=O)N1CCO	100%
COc1cc(-c2nc(SCC(C)C)nc(Nc3cccc4ccccc34)c2C#N)cc(OC)c1OC	116%
Nc1c(C(=O)Nc2ccc(Cl)cc2)cc(-c2nc3ccccc3s2)c(=O)n1NS(=O)(=O)c1ccc(Cl)cc1	110%
